The subject of this experiment is MDA-MB-468. Briefly: phospho-S6 immunofluorescence (DAPI-normalised), per-plate z-score; higher = higher phospho-S6 signal (less pathway suppression). As to conditions: 24 h. How it is done: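 GPCR-targeted compound library (MedChemExpress HY-L006) tested on MDA-MB-468 PTEN-null TNBC cells in 384-well plates at 0.1, 1 or 10 uM, combined with vehicle, GDC0941 450 nM or lapatinib 1 uM, for 24 h. Phospho-S6 (S240/244) immunofluorescence normalised to DAPI and expressed as a per-plate z-score; values are the mean of biological triplicates.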

Counter-ions that a name gives are not always drawn.

`COc1ccc2c(c1OC)CN1CCc3cc4c(cc3C1C2)OCO4` (configuration not stated) [Tetrahydroberberine] (compound 10 µM): the “phospho-S6 immunofluorescence (z-score)” value reads like this: (co-treatment: GDC0941 450 nM) -0.04; (co-treatment: lapatinib 1 uM) -1.09; (co-treatment: vehicle) -0.52.
On the same counts, the results for `CN1[C@@H]2CC[C@H]1C[C@@H](OC(=O)C(CO)c1ccccc1)C2` (some centres not stated) [Atropine (sulfate monohydrate)] (compound 10 µM) are -1.09, -0.18 and -0.82.
In the case of `CC(C)[C@@H](CN1CC[C@@](C)(c2cccc(O)c2)[C@@H](C)C1)NC(=O)[C@H]1Cc2ccc(O)cc2CN1` [JDTic (dihydrochloride)] (compound 10 µM), the “phospho-S6 immunofluorescence (z-score)” value is, setting by setting: (co-treatment: GDC0941 450 nM) 0.26; (co-treatment: lapatinib 1 uM) -2.5; (co-treatment: vehicle) 0.81.
On to `O=Cc1cn(Cc2ccc(Cl)cc2)c2ccccc12` [Oncrasin-1] (compound 10 µM), for which the “phospho-S6 immunofluorescence (z-score)” value by setting is: (co-treatment: GDC0941 450 nM) -3.49; (co-treatment: lapatinib 1 uM) -7.38; (co-treatment: vehicle) -9.12.
The like results for `CCC(COC(=O)c1cc(OC)c(OC)c(OC)c1)(c1ccccc1)N(C)C` (configuration not stated) [Trimebutine (maleate)] (compound 10 µM) were, in that order, 1.12, 1.5 and 0.51.
For `CNCC(O)c1ccc(O)cc1` (configuration not stated) [Synephrine (hydrochloride)] (compound 10 µM), the “phospho-S6 immunofluorescence (z-score)” value is, setting by setting: (co-treatment: GDC0941 450 nM) 1.02; (co-treatment: lapatinib 1 uM) 0.35; (co-treatment: vehicle) 0.24.
On the same counts, the results for `O=C1CCC[C@@H]2[C@H]3CCCN4CCC[C@@H](CN12)[C@@H]34` [Matrine] (compound 10 µM) are -0.52, -0.53 and -0.24.
On the same counts, the results for `COc1ccc2[nH]cc(C3=CCNCC3)c2c1` (compound 10 µM) are -0.19, -2.58 and -0.11.
As for `CN1C[C@H](C(=O)N[C@]2(C)O[C@@]3(O)[C@@H]4CCCN4C(=O)[C@H](Cc4ccccc4)N3C2=O)C[C@@H]2c3cccc4[nH]cc(c34)C[C@H]21` [Dihydroergotamine (mesylate)] (compound 10 µM), the “phospho-S6 immunofluorescence (z-score)” value is 1.05 (co-treatment: GDC0941 450 nM), 0 (co-treatment: lapatinib 1 uM) and 0.86 (co-treatment: vehicle).
The like results for `CCN(CCCCO)C(C)Cc1ccc(O)cc1` (configuration not stated) [O-desmethyl Mebeverine alcohol (hydrochloride)] (compound 10 µM) were, in that order, -0.73, -0.03 and -0.64.
The like results for `O=C(C[S+]([O-])C(c1ccccc1)c1ccccc1)NO` (configuration not stated) [Adrafinil] (compound 10 µM) were, in that order, -0.02, 0.28 and -0.05.
On the same counts, the results for `COc1ccc(C(=O)c2c(C)n(CCN3CCOCC3)c3cc(I)ccc23)cc1` (compound 10 µM) are -3.18, -1.01 and -3.47.
For `C[N@+]1(CC2CC2)CC[C@]23c4c5ccc(O)c4O[C@H]2C(=O)CC[C@@]3(O)[C@H]1C5` [Methylnaltrexone (Bromide)] (compound 10 µM), the “phospho-S6 immunofluorescence (z-score)” value runs as follows: (co-treatment: GDC0941 450 nM) 0.46; (co-treatment: lapatinib 1 uM) 0.44; (co-treatment: vehicle) -0.66.
On the same counts, the results for `CNC(C)Cc1ccccc1OC` (configuration not stated) [Methoxyphenamine (Hydrochloride)] (compound 10 µM) are 0.57, -0.2 and 0.23.

For the origin of these results see the supplement of paper PMC7411640.
